Measurements reported in PubChem BioAssay AID624093 (National Center for Advancing Translational Sciences (NCATS), 2012).
Results filed as inconclusive are left out. The source made the active and inactive calls. The call rests on the fitted dose curve; in most records, active means well fitted inhibition curve with a large enough effect; inconclusive means small, poorly fitted or top-dose-only effect; inactive means flat fitted curve, though single readings scatter.

Target: Dual specificity tyrosine-phosphorylation-regulated kinase 1A (Homo sapiens) (UniProt Q13627)
Experiment: Confirmation Assay for Inhibitors of Dyrk1a (Kinase-Glo Assay): KU probe
Details: Kinase-Glo ATP luminescence
Description: NIH Molecular Libraries Probe Production Centers Network [MLPCN] NIH Chemical Genomics Center [NCGC] MLSCN Grant: 1R03MH084827-01 PI Name: Tom Misteli NCGC Assay Overview: The CMGC group of protein kinases which includes CDK-like kinases (Clk) and Dyks are essential kinases found in all eukaryotes. Clks have been implicated to play a role in the regulation of alternative splicing; while Dyrks, in particular over expression of Dyrk1A, has been linked to diseases as Down syndrome (DS; OMIM 190685) and Alzheimer disease (AD; OMIM 104300). Among the members of the CMGC group, the Clks and the Dyrks are very closely related therefore to determine validity and selectivity of an active compound observed in the CLK4 qHTS screen (AID:1770), a bioluminescent counter-screen against Dyrk1A was developed. […]
NCGC Assay Protocol Summary: Two uL/well of substrate solution (8uM Dyrktide, 2uM ATP, 25mM Tris-HCl pH 7.5, 10mM MgCl2 , 0.5mM EGTA, 5mM cystein, 0.01% Triton X-100 final concentration) was dispensed into 1536-well assay plates (Greiner, solid white, medium-binding plates) with Aurora Discovery BioRAPTR Flying Reagent Dispenser (FRD, Beckton-Dickenson). […] The plates were spun for 30 seconds (1000 rpm) and incubated at ambient temperature for 2 minutes followed by a luminescence read using Perkin Elmer ViewLux plate reader at 3 seconds exposure time and 2x binning.

`Cc1cc(CNc2ccnc(-c3ccc4c(c3)OCO4)n2)cnc1F` was tested, and the Potency was 18.4 µM (active).
